# PubChem BioAssay (NCATS)
# Assay: qHTS profiling of the MIPE4 collection as inhibitors of Plasmodium falciparum (DD2) proliferation (AID 743345)
# Details: P. falciparum Dd2 in erythrocytes, SYBR Green DNA, 72 h; at 28.5 µM (top of the series) unless noted
# Method in brief: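 Parasite DNA was quantified by SYBR Green I fluorescence (ex 485, em 535 nm) after overnight lysis in saponin/Triton buffer at room temperature. Cultures at 0.3% parasitemia and 2.5% hematocrit were first exposed to compound for 72 h at 37 C; signals were normalised to artemisinin (0.29 uM) and vehicle wells.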
row,Structure (SMILES),"parasite growth remaining, % of DMSO control (lower = more inhibition)"
1,COc1ccc(-c2cc(=O)c3c(O)cc(O[C@@H]4O[C@H](CO[C@@H]5O[C@@H](C)[C@H](O)[C@@H](O)[C@@H]5O)[C@@H](O)[C@H](O)[C@@H]4O)cc3o2)cc1O,28.6%
2,CCCCC(C)(C)[C@H](O)C=C[C@H]1[C@H](O)CC(=O)[C@H]1CC=CCCCC(=O)O,135%
3,CC1(COc2ccc3c(c2)ncn3-c2ccc3cccc(N4CCC(N)CC4)c3n2)COC1,6.71%
4,O=C(NCCCCN1CCOCC1)c1cc2ccccc2o1,99.3%
5,CC(=O)O[C@]1(C(C)=O)CC[C@H]2[C@@H]3C=C(Cl)C4=CC(=O)[C@@H]5C[C@H]5[C@]4(C)[C@@H]3CC[C@@]21C,22.5%
6,CCC[C@H](Nc1nc(-c2ccc(NC(=O)NCC)c(OC)c2)ncc1C)c1cccnc1,7.78%
7,COc1cc2nc(-c3cc(F)ccc3O)nc(N[C@@H]3CNC[C@@H]3C(C)(C)O)c2cc1OC,6.09%
8,O=C(Nc1cccc2c(=O)cc(-c3nn[nH]n3)oc12)c1ccc(OCCCCc2ccccc2)cc1,31.5%
9,CC[C@H](C=C[C@@H](C)[C@H]1CC[C@H]2[C@@H]3CC=C4C[C@@H](O)CC[C@]4(C)[C@@H]3CC[C@]12C)C(C)C,104% [at 9.64 µM]
10,CN1CCC(COc2cnc(-c3cccc(Cn4nc(-c5cccc(C#N)c5)ccc4=O)c3)nc2)CC1,10.5%
11,CC(C)Oc1cc(Nc2nc(N[C@@H](C)c3ccc(F)cn3)ncc2Cl)[nH]n1,10.8%
12,CC[C@]1(O)C[C@H]2CN(CCC3=c4ccccc4=N[C]3[C@@](C(=O)OC)(c3cc4c(cc3OC)N(C)[C@H]3[C@@](O)(C(N)=O)[C@H](O)[C@]5(CC)C=CCN6CC[C@]43[C@@H]65)C2)C1,14.1%
13,CCOC(=O)N1CCN([N+]([O-])=NOc2cc(ON=[N+]([O-])N3CCN(C(=O)OCC)CC3)c([N+](=O)[O-])cc2[N+](=O)[O-])CC1,45.7%
14,CCOC(=O)[C@H](CCc1ccccc1)N[C@@H](C)C(=O)N1CCCC1C(=O)O (some centres not stated),91.5%
15,Cc1ccc(NC(=O)Nc2cc(C(F)(F)F)ccc2F)cc1Nc1ccc2c(c1)NC(=O)C2=Cc1ccc[nH]1,14.1%
16,C=C[C@@H]1CN2CCC1C[C@@H]2C(O)c1ccnc2ccc(OC)cc12 (some centres not stated),9.53%
17,CN1CCN2c3ncccc3Cc3ccccc3C2C1 (configuration not stated),93.6%
